The supplement of paper PMC6555819

How the values were obtained:
Experiment in all cases: PBM binding z-score (relative to random genomic background probes); higher = stronger binding; sequences stand for … in GC…GCGATTGACAGCGTAGAATGAAGG
[1] = test system: FXR:RXRa (NR concentration 270 nM, RXRa partner concentration 90 nM)
Method in brief: (§1)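 Antibodies against each partner of ligand-free nuclear receptor dimers (one per run) detected binding on custom Agilent 4×180K protein-binding microarrays after 1 h incubation. The double-stranded probes had 34-nt variable regions carrying direct-repeat seeds, single-nucleotide variants, half-site ablations and random human genomic background sequences. Binding z-scores, from regression-normalized fluorescence, use the random background probes as reference.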

[2] = test system: LXRa:RXRa (NR concentration 270 nM, RXRa partner concentration 90 nM)
Method in brief: as §1

[3] = test system: LXRa homodimer (NR concentration 270 nM)
Method in brief: as §1

[4] = test system: LXRb:RXRa (NR concentration 270 nM, RXRa partner concentration 90 nM)
Method in brief: as §1

[5] = test system: LXRb homodimer (NR concentration 270 nM)
Method in brief: as §1

[6] = test system: PPARa:RXRa (NR concentration 270 nM, RXRa partner concentration 90 nM)
Method in brief: as §1

[7] = test system: PPARg:RXRa (NR concentration 180 nM, RXRa partner concentration 90 nM)
Method in brief: as §1

[8] = test system: PPARg:RXRa 270nM:90nM, anti-RXR (NR concentration 270 nM, RXRa partner concentration 90 nM)
Method in brief: as §1

[9] = test system: PPARg:RXRa 30nM:10nM, anti-RXR (NR concentration 30 nM, RXRa partner concentration 10 nM)
Method in brief: as §1

[10] = test system: PPARg:RXRa 90nM:30nM, anti-RXR (NR concentration 90 nM, RXRa partner concentration 30 nM)
Method in brief: as §1

[11] = test system: PPARg:RXRa DBDmut IVT, anti-RXR (DBD mutation: RXRa K156A/R161A, NR concentration 270 nM, RXRa partner concentration 90 nM)
Method in brief: as §1

[12] = test system: PPARg:RXRa IVT, anti-PPARg (NR concentration 270 nM, RXRa partner concentration 90 nM)
Method in brief: as §1

[13] = test system: PPARg DBDmut:RXRa IVT, anti-PPARg (DBD mutation: PPARg1 K132A/R137A, NR concentration 270 nM, RXRa partner concentration 90 nM)
Method in brief: as §1

[14] = test system: PPARg DBDmut IVT, anti-PPARg (DBD mutation: PPARg1 K132A/R137A, NR concentration 270 nM)
Method in brief: as §1

[15] = test system: PPARg homodimer (NR concentration 180 nM)
Method in brief: as §1

[16] = test system: PXR:RXRa (NR concentration 270 nM, RXRa partner concentration 90 nM)
Method in brief: as §1

[17] = test system: PXR homodimer (NR concentration 270 nM)
Method in brief: as §1

[18] = test system: RARa:RXR (NR concentration 270 nM, RXRa partner concentration 90 nM)
Method in brief: as §1

[19] = test system: RARa homodimer (NR concentration 270 nM)
Method in brief: as §1

[20] = test system: RARb:RXRa (NR concentration 270 nM, RXRa partner concentration 90 nM)
Method in brief: as §1

| Sequence | PBM binding z-score [1] | PBM binding z-score [2] | PBM binding z-score [3] | PBM binding z-score [4] | PBM binding z-score [5] | PBM binding z-score [6] | PBM binding z-score [7] | PBM binding z-score [8] | PBM binding z-score [9] | PBM binding z-score [10] | PBM binding z-score [11] | PBM binding z-score [12] | PBM binding z-score [13] | PBM binding z-score [14] | PBM binding z-score [15] | PBM binding z-score [16] | PBM binding z-score [17] | PBM binding z-score [18] | PBM binding z-score [19] | PBM binding z-score [20] |
| --- | --- | --- | --- | --- | --- | --- | --- | --- | --- | --- | --- | --- | --- | --- | --- | --- | --- | --- | --- | --- |
| TCCTGTAGATCAATAGAGGTTAAGAAAGTGCGCT | 0.952 | 3.56 | 0.803 | 1.93 | 0.0925 | 1.74 | -0.0634 | 1.63 | 2.77 | 2.39 | 1.98 | 0.459 | 0.335 | 0.281 | 0.185 | 2.91 | 0.378 | 1.59 | 0.54 | 0.925 |
| CCTTACGGGTCACACCAGGTTATAGCATCGGAGT | 5.86 | 6.35 | 1.01 | 4.08 | 0.198 | 5.2 | 5.14 | 4.95 | 2.28 | 3.6 | 2.98 | 4.37 | 0.627 | -0.128 | 2.63 | 5.3 | 0.565 | 5.06 | 1.44 | 4.06 |
| GCTAGTAGATCAAGGTTAAGAAAGACTAAGCTAA | 0.0668 | 0.637 | -0.651 | 0.372 | -0.999 | 1.46 | 1.22 | 2.22 | 0.524 | 1.57 | 1.22 | 0.943 | -0.176 | -0.411 | -0.263 | 0.229 | 0.0369 | 0.542 | 0.169 | 0.561 |
| TCTCGTAGATCAAAGGTTAAGAAAGCCGAAGCCT | 1.56 | 1.85 | -0.119 | 1.9 | -0.471 | 3.46 | 4.19 | 5.74 | 4.84 | 6 | 1.73 | 1.46 | -0.063 | -0.642 | 0.726 | 1.89 | -0.203 | 2.71 | 0.027 | 1.69 |
| CGTCAAATTTCAACTAAGGTAACGTAAAGCACGC | 1.08 | 0.429 | 0.483 | 0.87 | 0.711 | 0.628 | 0.633 | 0.149 | 0.303 | 0.502 | 0.435 | 0.656 | 1.41 | 1.4 | 0.372 | 0.319 | 0.588 | 0.981 | 1.04 | 0.603 |
| CCTACTGGGCCATTCAGAGTTCATTGATCATATG | 0.991 | 2.71 | 6.11 | 1.86 | -0.389 | 2.28 | 1.04 | 1.61 | 0.0346 | 0.782 | 4.56 | 3.73 | -0.222 | 0.266 | 0.849 | 4.72 | 8.94 | 1.75 | -0.457 | 1.82 |
